# ATXN viability – reduces viability in counter-screen for ATXN expression inhibitors; S2 cells (HEK-293 line with an ATXN2-luciferase reporter) viability, CellTiter-Fluor protease fluorescence, 24 h; 400,000 compounds, 0.49% hits; Potency, µM (titrated, usually from 56.7 µM), hits mostly cytotoxic; also: nearly all actives have a fitted effect of over 40% in size
# ATXN2 expr inh – ATXN2 expression inhibition. HEK-293 ATXN2-luciferase reporter, luminescence, 24 h. Potency, µM (series often up to 57 µM), inactives show at the highest dose activity change, negative = inhibition, most hits filed as inhibitors. 360,000 compounds, 0.72% hits. AID 1745845; also: % is scaled to controls: 0 for no effect and ±100 for the full control effect; nearly all actives have a fitted effect of over 55% in size
#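 ATXN2-luciferase reporter cells (luciferase flanked by upstream and downstream ATXN2 gene portions) were treated 24 h at 37 °C with compounds at up to 57 uM. SteadyGlo luminescence gave expression; GF-AFC fluorescence gave viability.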
# A549 tox – A549 cytotoxicity, counter-screen for Nrf2 inhibitors. A549 ARE-Fluc cells, CellTiter-Fluor viability, 18-24 h. Potency, µM (doses to about 46 µM), without a hit: at the highest dose activity change, negative = cytotoxicity, actives largely listed as inhibitors. 390,000 compounds, 0.16% hits; also: % is scaled to controls: 0 for no effect and ±100 for the full control effect
#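 A549 ARE_Fluc cells in 5% FBS OPTI-MEM were exposed to compounds in concentration-response for 18-24 h at 37 deg C. Viability was read by CellTiter-Fluor fluorescence (Ex 405/Em 525) after 30 min, before the luciferase read.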
# HepG2 tox – counter-screen for TGF-b inhibitors: cytotoxicity in HepG2 cells; HepG2 CAGA-GFP viability, ATP luminescence, 18 h; Potency, µM (series often up to 46.1 µM), for the others: at the highest dose activity change, negative = cytotoxicity, most hits filed as cytotoxic; 410,000 compounds, 0.76% hits; AID 588856
#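 CellTiter-Glo luminescence gave cytotoxicity after 18 hours at 37 degrees C. The cells were HepG2 CAGA-GFP in 1% FBS DMEM, stimulated with 500 pg/mL TGF-beta after compound addition. %Activity was normalised to no-cell wells (complete cell-killing) and DMSO (no toxicity), and curves were fitted and classified.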
# TGFb inhibitor – inhibitors of TGF-b signaling | HepG2 CAGA-GFP TGF-b/SMAD3 reporter, GFP fluorescence, 18 h; TGF-beta stimulated, 500 pg/mL final | Potency, µM (titrated, usually from 46.1 µM), for the others: at the top dose activity, negative = inhibition, usual class: inhibitors | 410,000 compounds, 1.2% hits | AID 588855; also: % is scaled to controls: 0 for no effect and ±100 for the full control effect; nearly all actives have a fitted effect of over 65% in size
#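 Cell-based qHTS in HEPG2 carrying a CAGA-GFP Smad reporter; compounds added before 500 pg/mL final TGF-beta, 18 h incubation at 37 degrees C, GFP fluorescence quantified per cell by imaging cytometry.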
# Nrf2 block – inhibitors of Nrf2 signaling; AID 504444; 360,000 compounds, 2.1% hits; A549 ARE-Fluc reporter, luciferase luminescence, 18-24 h; Potency, µM (titrated, usually from 46 µM), inactives show at the top dose activity change, negative = inhibition, most hits filed as inhibitors; also: % is scaled to controls: 0 for no effect and ±100 for the full control effect; nearly all actives have a fitted effect of over 60% in size
#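 Cells were seeded and rested 2 h, then exposed to compounds for 18-24 h. CellTiter-Fluor was read first as a viability measure. BugLite was added 15 min before the final luminescent read of ARE-luciferase activity in A549 cells.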
# Starred values were filed as active, the others as inactive; i = inactive; ? = inconclusive; / = not tested or not shown; ! = a repeat was not active; [ ] = remark or other dose. Only some compounds are listed: those with a hit (about 3.8% of all), similar ones and a draw of the others. Calls follow the shape of the dose curve; as a rule, active = well fitted curve in the direction sought with a large enough effect; inconclusive = small, poorly fitted or top-dose-only effect, or another doubt; inactive = no such curve, though single readings can be large; an effect the other way counts as inactive or inconclusive. Potency is read from the fitted curve at half-maximal effect.
SMILES,ATXN viability,ATXN2 expr inh,A549 tox,HepG2 tox,TGFb inhibitor,Nrf2 block
COc1ccc(-c2cc(C(F)(F)F)n3nc(C(=O)N4CCCCC4)cc3n2)cc1,i,-19.6%,-3.9%,4.8%,-1.0%,?
O=C1/C(=N\S(=O)(=O)c2cccs2)C([n+]2ccccc2)=C([O-])c2ccccc21,11.2µM*,/,?,-111.5%,2µM*,-127.1%
CCC(=O)c1ccc(OCC(=O)NCCc2ccccn2)cc1,i,-7.5%,2.4%,0.0%,-5.0%,?
O=C1OCCN1C(=O)[C@H]1[C@H](c2ccc(F)cc2)C(c2ccc(F)cc2)=NN1c1ccc(Br)cc1,i,-24.8%,14.0%,-47.9%,11.2µM*,?
COc1ccc(C2=NC3(CCCCCC3)N(CC(=O)Nc3cccc(Cl)c3)C2=O)cc1,/,/,?,-24.7%,/,?
Cc1ccc(C)c(CN2C(=O)c3ccccc3S(=O)c3ccc(C(=O)N4CCCCC4)cc32)c1 (centres undefined),i,16.4%,?,0.2%,?,?
O=C(CN1CCN(S(=O)(=O)c2ccccc2F)CC1)Nc1ccccc1C(=O)c1ccccc1,i,/,-11.6%,-17.0%,?,14.6µM*
CC(c1ccccc1)n1c(SCC(=O)N2CC(=O)Nc3ccccc32)nc2ccccc2c1=O (centres undefined),?,?,-17.4%,1.3%,?,16.4µM*
CN1OC[C@@H]2CN[C@H](c3ccc(-c4ccc(C#N)cc4)cc3)C[C@@H]21,i,6.8%,/,-33.0%,1.8%,/
Cc1ccc(/C=C/c2onc(C)c2S(=O)(=O)N2CCC(C(=O)N(CCC(C)C)Cc3ccco3)CC2)cc1,/,/,3.6%,-9.3%,-0.5%,/
O=C(NNc1nc2ccc(Cl)cc2s1)c1cc(-c2cccs2)nc2ccccc12,?,31.6µM*,?,-60.8%,8.91µM*,?
CCOc1ccc(N2C(=O)CC(N(CCc3ccc(S(N)(=O)=O)cc3)C(C)=O)C2=O)cc1 (centres undefined),i,-1.9%,-1.1%,2.0%,0.6%,-1.7%
Cc1ccc(C(=O)N(CCc2ccccc2)Cc2ccccc2)cc1S(=O)(=O)N1CCOCC1,?,/,-3.7%,-12.0%,?,?
COc1ccc(CNC(=O)c2cccc3c(-c4ccc(F)c(F)c4)coc23)cc1OC,i,0.0%,/,-22.1%,-25.2%,/
C=CCn1c(=NC(=O)c2ccccc2[N+](=O)[O-])sc2cc(S(C)(=O)=O)ccc21,i,2.0%,1.7%,-12.0%,-5.1%,-1.6%
Cc1ccc2nc(-c3ccc(N=Nc4cc(S(=O)(=O)O)c5ccccc5c4O)cc3)sc2c1S(=O)(=O)O,/,/,13µM*,3.0%,-12.6%,11.9%
Cn1ncc2c(Nc3ccc(Br)cc3)nc(Nc3ccc(Br)cc3)nc21,i,-31.8%,-9.7%,-189.8%,11.2µM*,-28.9%
Cc1ccccc1C(=O)Nc1ccc(C(=O)OCc2cc(=O)n3c4c(sc3n2)CCCC4)cc1,/,/,1.3%,8.91µM*,11.2µM*,/
CCOc1ccccc1-c1noc(CSc2nnc(-c3ccccc3)n2-c2cccc(C)c2)n1,?,-24.6%,?,1.6%,11.2%,?
CCN(CC)CCOc1ccc(/C(=C(/Cl)c2ccccc2)c2ccccc2)cc1,/,25.1µM*!,?,10µM*!,?,12.9%
O=C(Cn1cc(C(=O)C(F)(F)F)c2ccccc21)Nc1ccccc1F,?,-45.1%,-17.2%,11.2µM*,8.5%,-20.4%
Cc1c(C(=O)Nc2ccc(F)cc2F)nnn1-c1ccccc1Br,?,15.3%,0.5%,-27.1%,-13.8%,-1.8%
Cc1cc(NC2CCCCC2)nc(NCc2ccccc2)n1,?,?,0.2%,-112.1%,14.1µM*,?
O=C(c1cc2c(s1)CCCC2)N1CCN(S(=O)(=O)c2ccccc2)CC1,i,4.4%,0.7%,10µM*,0.0%,-4.7%
O=C(c1cnc(N2CCN(c3ncccn3)CC2)c2ccccc12)N1CCN(c2ccccn2)CC1,i,-14.5%,-1.6%,-9.2%,-11.3%,?
SMILES,ATXN viability,ATXN2 expr inh,A549 tox,HepG2 tox,TGFb inhibitor,Nrf2 block
CCN(CC)S(=O)(=O)c1cccc(C(=O)NCCCn2ccnc2)c1,i,5.5%,-3.2%,-13.5%,-2.7%,-10.1%
COc1ccc(-n2cnc3cc(N)ccc32)cc1,i,57.5%,-0.9%,5.0%,21.5%,?
Cc1onc(-c2ccccc2)c1C(=O)OCC(=O)Nc1ccc(Cl)cc1,i,-31.2%,?,-33.5%,-23.8%,23.1µM*
C=CS(=O)(=O)N(Cc1ccccc1Br)[C@H](CO)Cc1ccccc1,12.6µM*,15.8µM*,-15.4%,-67.9%,?,11.0%
N#CC1C(=O)c2ccccc2C1c1ccccc1 (centres undefined),?,?,-5.7%,14.1µM*,?,2.9%
CCc1cc2c3c([nH]c2cc1S(=O)(=O)N1CCC2(CC1)OCCO2)CCCC3=O,i,-1.0%,-0.6%,-12.0%,-8.1%,?
COc1ccc(/C=C2\CCC/C(=C\c3ccc(OC)c(OC)c3OC)C2=O)c(OC)c1OC,i,-24.7%,?,-31.7%,-21.6%,8.2µM*
Cc1nnsc1-c1onc(C)c1C(=O)Nc1cc(Cl)cc(Cl)c1,?,/,-17.7%,-60.5%,15.8µM*,?
COc1ccc(C(=O)C2CCN(C(=S)NCCc3ccc(OC)c(OC)c3)CC2)cc1,?,?,-24.0%,-27.6%,?,16.4µM*
Cc1ccccc1NCc1nc2ccccc2n1CCOc1ccccc1,?,1.0%,-27.2%,-40.0%,14.1µM*,?
Cc1ccccc1-n1c2nc(=O)n(C)c(=O)c-2cc2ccccc21,/,-10.9%,2.8%,7.2%,-9.7%,-17.1%
CN1CCN(NC(=O)c2cccc(C(F)(F)F)c2)CC1,i,1.3%,1.0%,-19.3%,-1.5%,-4.4%
CCN(CC)S(=O)(=O)c1ccc(C(=O)Nc2cccc(C)c2)cc1,i,26.7%,-25.9%,7.5%,43.2%,?
CCc1ccc(OCC(=O)NC(NC(=S)Nc2ccc(Cl)cc2)C(Cl)(Cl)Cl)cc1 (centres undefined),/,?,?,8.91µM*,7.08µM*,?
Cn1nnnc1Sc1ncnc2scc(-c3ccc(Br)cc3)c12,12.6µM*,15.8µM*,?,15.8µM*,?,?
COc1ccc(C2CC(c3cccs3)=NN2C(=O)CCl)cc1OC (centres undefined),11.2µM*,12.6µM*,?,7.08µM*,10µM*,?
Cc1noc(C)c1S(=O)(=O)N(C)CC(=O)Nc1ccc(F)cc1,i,-1.8%,?,-2.5%,3.4%,4.0%
COC(=O)c1ccc(-n2c(/C=C\c3cccc(Br)c3)nc3ccccc3c2=O)cc1,/,/,-2.2%,-28.5%,-20.8%,/
C[C@H]1C[C@@H]2[C@@H]([C@@H](O)C[C@@]3(C)[C@H]2CC[C@]3(O)C(=O)CO)[C@@]2(C)C=CC(=O)C=C12,i,-3.2%,/,/,/,/
COc1ccc(S(=O)(=O)N2CCOCC2)cc1NC(=O)Cc1ccccc1Cl,i,5.1%,2.8%,15.7%,25.6%,0.2%

# High-throughput results as filed in PubChem BioAssay.
